± gives the standard deviation.
tested on: EfPiwi piRISC loaded with piRNA #1 (26 nt); assay: pre-steady-state target cleavage rate (min^-1); auxiliary factor: 500 nM Ephydatia muelleri Gtsf1; guide: piRNA #1 5'p-UGAGGUAGUAGGUUGUAUAGUAUCCA; MIWI and MILI are mouse PIWI proteins and EfPiwi is from a freshwater sponge; tags in brackets are library labels; higher = faster piRNA-guided slicing of the target
In short: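 Sequencing of uncleaved targets, normalised to depth and to weakly complementary targets, was the readout of this Cleave-'n-Seq assay. A transcribed, DNA-blocked target RNA library (0.1 nM) was mixed with 1 nM active affinity-purified piRISC carrying one synthetic guide, with or without 500 nM GTSF1 partner protein, in HEPES–potassium acetate buffer at 33 °C for 0–8 or 0–960 min. Three trials were pooled, k3 was capped at 0.0001 min^-1, and a burst-and-steady-state fit gave the pre-steady-state cleavage rate.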

| Sequence | pre-steady-state target cleavage rate |
| --- | --- |
| GGAGAGGAUACUAUACAACGUACUACGUCA | 0.00349 ± 0.0018 |
| GGAGUGGAUACUAUACAACCUUCUUCCUCA | 0.00355 ± 0.0026 |
| GGAGACGAUACUAUACAACCAACUAGCUCA | 0.00457 ± 0.0027 |
| GGAGACGAUACUAUACAACCUUGUACCUCA | 0.00308 ± 0.002 |
| GGAGAGGAUACAAUACUACCUACUACCUCA | 0.00424 ± 0.0028 |
| GGAGACGAUACUAUACAAUCCUACUACCUCA | 0.0069 ± 0.004 |
| GGAGAGGAUACUAUACAACCUUCUACGUCA | 0.00356 ± 0.0021 |
| GGAGAGGAUACUAUACUACCUACUACCUCA | 0.00925 ± 0.0043 |
| GGAGACCUAUGUAUACAACCUGACUACCUCA | < 0.0001 |
| GGAGACGAUACUAUACAGACCUACUACCUCA | 0.0101 ± 0.0034 |
| GGAGUGGAUACUAUACAACCAUGUACCUCA | 0.00412 ± 0.0026 |
| GGAGACCUAUCAUUACAACCUACUACCUCA | 0.00563 ± 0.0035 |
| GGAGACGAUACUAUACAAGCCUACUACCUCA | 0.00444 ± 0.0036 |
| GGAGACGAUACUAUACAUACCUACUACCUCA | 0.00857 ± 0.0043 |
| GGAGAGGAUACUAUACAGACCUACUACCUCA | 0.00626 ± 0.0046 |
| GGAGAGGAUACUUUACAACCUACAACCUCA | 0.00228 ± 0.0015 |
| GGAGAGGAUACUAUACAACCUACUACUCUCA | 0.00775 ± 0.0031 |
| GGAGAGGAUACUAUACAUCCUACUAGCUCA | 0.00277 ± 0.0019 |
| GGAGACCUAACUAUACAAGCCUACUACCUCA | 0.00432 ± 0.0033 |
| GGAGAGGUUACUAUACAACCUAGUACCUCA | 0.00366 ± 0.0015 |
| GGAGAGGAUACUAUACAACCUAGUACCUGA | 0.00379 ± 0.0015 |
| GGAGUGGAUACUAUACAACCUACUACCCCA | 0.00727 ± 0.0025 |
| GGAGACGAUAGUAUACAUCCUACUACCUCA | 0.00323 ± 0.0026 |
| GGAGACGAAACUAUACUACCUACUACCUCA | 0.00498 ± 0.0023 |
